Here are results for 36 sequences from paper PMC12820563, “FoxP3 forms a head-to-head dimer in vivo and stabilizes its multimerization on adjacent microsatellites”.

Whole data set: some 16,000 sequences, median “rpm ratio (pull-down/input)” near 0.5, cut for the highest 2% near 5.5. This excerpt belongs to a sample that is enriched for the highest values.

For this assay, the target named is T1, MBP-FoxP3dN (Mus musculus, UniProt Q99JB6 188-423).
T1 sequence: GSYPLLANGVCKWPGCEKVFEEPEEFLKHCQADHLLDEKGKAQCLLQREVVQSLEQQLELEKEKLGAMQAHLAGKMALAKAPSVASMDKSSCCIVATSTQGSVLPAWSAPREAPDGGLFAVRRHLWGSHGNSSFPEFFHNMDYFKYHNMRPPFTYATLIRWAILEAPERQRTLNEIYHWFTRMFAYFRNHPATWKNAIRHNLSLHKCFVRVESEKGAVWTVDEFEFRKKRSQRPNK
As to the kind of experiment: PD-seq (MBP pull-down with sequencing); 20 mM Tris-HCl pH 7.5, 100 mM NaCl, 1.5 mM MgCl2, 0.4 uM protein, 0.1 uM dsDNA library, 30 min, room temperature, amylose pull-down; high values mean tight binding. The settings on record: protein: recombinant; tags: His6-MBP; chain copies: 2; dsDNA, one strand shown. The essentials: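 The N-terminus-lacking fragment of mouse FoxP3 or FoxP1 carried a His6-MBP tag and was expressed in E. coli. At 0.4 µM it was incubated with 0.1 µM Klenow-filled degenerate double-stranded DNA library for 30 min at room temperature in Tris pH 7.5 buffer with NaCl and MgCl2, and complexes were caught on amylose resin, washed three times, released with proteinase K, PCR-barcoded and Illumina-sequenced. Binding is reads-per-million enrichment of pull-down over input with replicates pooled.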
Consider “GATGATTGTTCTCCCAGCTGATGAATTATGCGCGTCGAGTAAACAAATTTTCCTAATCTTTCTGTTCAAGCGCCATCTAC”, for which the binding signal is 3.33 RPM ratio (pull-down/input).
Next, “GATGATTGTTCTCCCAGCTGATGAATTTTATTTATCGAGTAAACAAATTTTCCTAATCTTTCTGTTCAAGCGCCATCTAC”: 6.95 RPM ratio (pull-down/input); “GATGATTGTTCTCCCAGCTGATGAATTGGGTGTCTCGAGTAAACAAATTTTCCTAATCTTTCTGTTCAAGCGCCATCTAC”: 1.29 RPM ratio (pull-down/input).
The same measure for “GATGATTGTTCTCCCAGCTGATGAATTGTTGTGTTCGAGTAAACAAATTTTCCTAATCTTTCTGTTCAAGCGCCATCTAC”: 6.09 RPM ratio (pull-down/input); for “GATGATTGTTCTCCCAGCTGATGAATTTTGTTTGTCGAGTAAACAAATTTTCCTAATCTTTCTGTTCAAGCGCCATCTAC”: 7.3 RPM ratio (pull-down/input).
Next, “GATGATTGTTCTCCCAGCTGATGAATTGAGACTATCGAGTAAACAAATTTTCCTAATCTTTCTGTTCAAGCGCCATCTAC”: 0.692 RPM ratio (pull-down/input).
Take “GATGATTGTTCTCCCAGCTGATGAATTTCTTTGGTCGAGTAAACAAATTTTCCTAATCTTTCTGTTCAAGCGCCATCTAC”: the binding signal is 1.03 RPM ratio (pull-down/input).
On to “GATGATTGTTCTCCCAGCTGATGAATTGATTATGTCGAGTAAACAAATTTTCCTAATCTTTCTGTTCAAGCGCCATCTAC”, for which the binding signal is 1.86 RPM ratio (pull-down/input).
The same measure for “GATGATTGTTCTCCCAGCTGATGAATTGTTAGTGTCGAGTAAACAAATTTTCCTAATCTTTCTGTTCAAGCGCCATCTAC”: 4.19 RPM ratio (pull-down/input); for “GATGATTGTTCTCCCAGCTGATGAATTGGTACGCTCGAGTAAACAAATTTTCCTAATCTTTCTGTTCAAGCGCCATCTAC”: 0.466 RPM ratio (pull-down/input); for “GATGATTGTTCTCCCAGCTGATGAATTTGGTTAATCGAGTAAACAAATTTTCCTAATCTTTCTGTTCAAGCGCCATCTAC”: 0.489 RPM ratio (pull-down/input).
The same measure for “GATGATTGTTCTCCCAGCTGATGAATTTGTCATCTCGAGTAAACAAATTTTCCTAATCTTTCTGTTCAAGCGCCATCTAC”: 6.03 RPM ratio (pull-down/input); for “GATGATTGTTCTCCCAGCTGATGAATTGCGCATCTCGAGTAAACAAATTTTCCTAATCTTTCTGTTCAAGCGCCATCTAC”: 8.03 RPM ratio (pull-down/input).
Next, “GATGATTGTTCTCCCAGCTGATGAATTCTCCGCATCGAGTAAACAAATTTTCCTAATCTTTCTGTTCAAGCGCCATCTAC”: 0.8 RPM ratio (pull-down/input).
With “GATGATTGTTCTCCCAGCTGATGAATTATTCATTTCGAGTAAACAAATTTTCCTAATCTTTCTGTTCAAGCGCCATCTAC”, the binding signal was 0.406 RPM ratio (pull-down/input).
Consider “GATGATTGTTCTCCCAGCTGATGAATTTGAGTTTTCGAGTAAACAAATTTTCCTAATCTTTCTGTTCAAGCGCCATCTAC”, for which the binding signal was 0.885 RPM ratio (pull-down/input).
The same measure for “GATGATTGTTCTCCCAGCTGATGAATTACAACTCTCGAGTAAACAAATTTTCCTAATCTTTCTGTTCAAGCGCCATCTAC”: 0.948 RPM ratio (pull-down/input); for “GATGATTGTTCTCCCAGCTGATGAATTACCTGCTTCGAGTAAACAAATTTTCCTAATCTTTCTGTTCAAGCGCCATCTAC”: 0.326 RPM ratio (pull-down/input).
The same measure for “GATGATTGTTCTCCCAGCTGATGAATTTGCTGTATCGAGTAAACAAATTTTCCTAATCTTTCTGTTCAAGCGCCATCTAC”: 4.72 RPM ratio (pull-down/input); for “GATGATTGTTCTCCCAGCTGATGAATTAAGACGATCGAGTAAACAAATTTTCCTAATCTTTCTGTTCAAGCGCCATCTAC”: 0.207 RPM ratio (pull-down/input); for “GATGATTGTTCTCCCAGCTGATGAATTATTTTAGTCGAGTAAACAAATTTTCCTAATCTTTCTGTTCAAGCGCCATCTAC”: 0.414 RPM ratio (pull-down/input).
In the case of “GATGATTGTTCTCCCAGCTGATGAATTGGCGACGTCGAGTAAACAAATTTTCCTAATCTTTCTGTTCAAGCGCCATCTAC”, the binding signal is 0.41 RPM ratio (pull-down/input).
Next, “GATGATTGTTCTCCCAGCTGATGAATTTCTGTGGTCGAGTAAACAAATTTTCCTAATCTTTCTGTTCAAGCGCCATCTAC”: 0.335 RPM ratio (pull-down/input); “GATGATTGTTCTCCCAGCTGATGAATTTACTTTCTCGAGTAAACAAATTTTCCTAATCTTTCTGTTCAAGCGCCATCTAC”: 1.32 RPM ratio (pull-down/input); “GATGATTGTTCTCCCAGCTGATGAATTTGCATCTTCGAGTAAACAAATTTTCCTAATCTTTCTGTTCAAGCGCCATCTAC”: 7.16 RPM ratio (pull-down/input).
The same measure for “GATGATTGTTCTCCCAGCTGATGAATTGCTTTTCTCGAGTAAACAAATTTTCCTAATCTTTCTGTTCAAGCGCCATCTAC”: 1.42 RPM ratio (pull-down/input); for “GATGATTGTTCTCCCAGCTGATGAATTCGTCGGGTCGAGTAAACAAATTTTCCTAATCTTTCTGTTCAAGCGCCATCTAC”: 0.574 RPM ratio (pull-down/input).
Next, “GATGATTGTTCTCCCAGCTGATGAATTTGGTGTATCGAGTAAACAAATTTTCCTAATCTTTCTGTTCAAGCGCCATCTAC”: 3.25 RPM ratio (pull-down/input); “GATGATTGTTCTCCCAGCTGATGAATTCCGCAATTCGAGTAAACAAATTTTCCTAATCTTTCTGTTCAAGCGCCATCTAC”: 4.91 RPM ratio (pull-down/input).
With “GATGATTGTTCTCCCAGCTGATGAATTTGCATCCTCGAGTAAACAAATTTTCCTAATCTTTCTGTTCAAGCGCCATCTAC”, the binding signal is 7.55 RPM ratio (pull-down/input).
Next, “GATGATTGTTCTCCCAGCTGATGAATTCTACAACTCGAGTAAACAAATTTTCCTAATCTTTCTGTTCAAGCGCCATCTAC”: 0.303 RPM ratio (pull-down/input).
The same measure for “GATGATTGTTCTCCCAGCTGATGAATTTAAACGCTCGAGTAAACAAATTTTCCTAATCTTTCTGTTCAAGCGCCATCTAC”: 0.381 RPM ratio (pull-down/input); for “GATGATTGTTCTCCCAGCTGATGAATTAATTGTCTCGAGTAAACAAATTTTCCTAATCTTTCTGTTCAAGCGCCATCTAC”: 3.16 RPM ratio (pull-down/input).
The same measure for “GATGATTGTTCTCCCAGCTGATGAATTCAGACATTCGAGTAAACAAATTTTCCTAATCTTTCTGTTCAAGCGCCATCTAC”: 0.869 RPM ratio (pull-down/input).
In the case of “GATGATTGTTCTCCCAGCTGATGAATTTGTTTCCTCGAGTAAACAAATTTTCCTAATCTTTCTGTTCAAGCGCCATCTAC”, the binding signal is 5.92 RPM ratio (pull-down/input).
Turning to “GATGATTGTTCTCCCAGCTGATGAATTGAGTTAATCGAGTAAACAAATTTTCCTAATCTTTCTGTTCAAGCGCCATCTAC”, the binding signal is 0.369 RPM ratio (pull-down/input).
